From PubChem
hgDAF12 agonist: activates the H. glycines DAF-12 receptor ligand-binding domain; activation, % at 6.8 µM; hit rate 1.8% among 370,000; HEK293 GAL4-hgDAF12 UAS-luciferase reporter, agonist luminescence; normalized to butyrate control;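 active = activation above a cutoff set at the mean of all screened compounds plus 3 SD, cut at about 10% in these data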;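 also: 0% = DMSO wells and 100% = sodium butyrate wells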
SMARCA2 act: SMARCA2 function activation, primary screen. MG213 cells, MMTV-luciferase reporter, dexamethasone, overnight. activation, % at 9.1 µM. hit rate 1% among 370,000. AID 652017; in the data active = activation above about 7.8%;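 also: 0% = vehicle wells and 100% = reference activator wells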
ssDAF12 agonist: S. stercoralis DAF-12 activation, primary screen; HEK293 ssDAF-12/GRIP1 lit1-tk-luc reporter, luminescence; % of 3 µM dafachronic acid response; activation, % at 6.8 µM; hit rate 1% among 370,000; AID 652126;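 active = activation above the mean over all tested compounds plus 3 SD, cut at about 0.9% in these data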;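 also: 0% = DMSO-only wells and 100% = 3 µM delta7-dafachronic acid wells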
DAX1 inh-1: blocks DAX1 repression of SF-1 activated StAR promoter; HEK293T StAR-luciferase reporter, SF-1/DAX-1 repression relief; inhibition, % at 6.8 µM; hit rate 1.1% among 370,000; AID 652010;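 active = inhibition above the mean over all tested compounds plus 3 SD, cut at about 3.6% in these data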;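 also: 0% = DAX-1 cells with DMSO and 100% = cells lacking DAX-1 with DMSO; higher inhibition means more luminescence from relief of DAX-1 repression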
hcDAF-12 act: H. contortus DAF-12 activation, primary screen. HEK293 hcDAF-12 lit1-tk-luc reporter, luminescence; 0% DMSO, 100% Δ7-dafachronic acid. activation, % at 6.8 µM. hit rate 1.4% among 370,000. AID 652067;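 active = activation above the mean of all tested compounds plus 3 SD, cut at about 5.5% in these data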;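 also: 100% = response to 3 µM Δ7-dafachronic acid high control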
DAX1 inh-2: inhibitors of human orphan nuclear receptor DAX1 (NR0B1); P51843; HEK293 Gal4-DAX1 luciferase reporter, luminescence; inhibition, % at 6.75 µM; hit rate 0.99% among 340,000; AID 504766;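 active = inhibition above the mean over all tested compounds plus 3 SD, cut at about 4.2% in these data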;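 also: 0% = DAX1-transfected cells with DMSO and 100% = empty-vector control cells with DMSO; inhibition shows as a rise in luminescence from relieved DAX1 repression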
Target sequence (P51843 207-470 limits assumed): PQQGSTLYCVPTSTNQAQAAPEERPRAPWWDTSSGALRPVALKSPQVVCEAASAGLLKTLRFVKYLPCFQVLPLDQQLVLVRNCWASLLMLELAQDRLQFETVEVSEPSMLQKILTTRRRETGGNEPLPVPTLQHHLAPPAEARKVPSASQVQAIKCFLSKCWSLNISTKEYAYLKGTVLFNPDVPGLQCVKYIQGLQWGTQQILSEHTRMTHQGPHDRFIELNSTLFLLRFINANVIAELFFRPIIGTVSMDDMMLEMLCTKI
hgDAF12 conf: confirmation of H. glycines DAF-12 agonists | shares compounds with hgDAF12 agonist | HEK293 GAL4-hgDAF12 luciferase reporter, agonist mode; percent of butyrate response | activation, % at 6.8 µM | hit rate 80% among 3,300 | AID 743050;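 active = mean activation over triplicate wells above the hit cutoff derived from the earlier primary screen, cut at about 11% in these data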;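 also: 0% = DMSO low control and 100% = 2 mM sodium butyrate high control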
LXRb DAF12 ctr: counter-screen for DAF-12 agonists: agonists of human LXR-beta; shares compounds with hgDAF12 agonist; HEK293 Gal4-LXR luciferase reporter, 24 h; activation, % at 6.8 µM; 3,300 tested, under 10 active; AID 743051;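 active = mean activation of the triplicate above a set limit carried over from the primary screen, none filed active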
Target sequence (P55055 whole entry, looked up, the tested form may be a part): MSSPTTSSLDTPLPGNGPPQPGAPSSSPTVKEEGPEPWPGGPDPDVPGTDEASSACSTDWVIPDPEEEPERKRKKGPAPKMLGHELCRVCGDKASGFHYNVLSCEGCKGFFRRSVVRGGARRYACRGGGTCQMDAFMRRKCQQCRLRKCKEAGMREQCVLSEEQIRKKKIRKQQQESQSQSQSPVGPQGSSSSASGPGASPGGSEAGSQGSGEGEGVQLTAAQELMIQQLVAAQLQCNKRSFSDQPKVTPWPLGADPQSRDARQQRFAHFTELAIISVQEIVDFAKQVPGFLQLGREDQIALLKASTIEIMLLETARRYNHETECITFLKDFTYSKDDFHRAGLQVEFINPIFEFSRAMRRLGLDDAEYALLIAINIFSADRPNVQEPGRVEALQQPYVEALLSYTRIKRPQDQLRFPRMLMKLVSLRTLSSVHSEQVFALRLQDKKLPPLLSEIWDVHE
* marks the source's active call; other numbers are inactive results. This is a sample that favours compounds with a hit; in the whole collection about 4.8% have one here.

`CN1C(=O)C(c2cn(C)c3ccccc23)(c2cn(C)c3ccccc23)c2cc(F)ccc21` gave hgDAF12 agonist 13.5*, SMARCA2 act 0.1, ssDAF12 agonist 2.4*, DAX1 inh-1 -0.7, hcDAF-12 act 3.2, hgDAF12 conf 2.3 and LXRb DAF12 ctr 0.0.
Screening Cc1ccc(C(=O)COc2nc(C)cc(C)c2C#N)cc1 returned hgDAF12 agonist 2.2, SMARCA2 act -3.2, ssDAF12 agonist -0.9, DAX1 inh-1 -0.9, hcDAF-12 act 3.0 and DAX1 inh-2 0.6.
Screening CCC(C)NC(=O)Cn1c(COc2ccc(Cl)cc2Cl)nc2ccccc21 (stereo not given) returned hgDAF12 agonist 16.1*, SMARCA2 act 1.1, ssDAF12 agonist -0.4, DAX1 inh-1 3.2, hcDAF-12 act 3.1, DAX1 inh-2 0.0, hgDAF12 conf 16.8* and LXRb DAF12 ctr 0.5.
Screening O=C(OCC(=O)N1CCCC1=O)c1nc(Cl)ccc1Cl returned hgDAF12 agonist -1.8, SMARCA2 act -1.4, ssDAF12 agonist -1.5, DAX1 inh-1 1.5, hcDAF-12 act -1.0 and DAX1 inh-2 -0.4.
Fc1cccc2sc(Nc3nc4cc5c(cc4s3)OCO5)nc12 was read as hgDAF12 agonist 15.9*, SMARCA2 act 7.0, ssDAF12 agonist 1.1*, DAX1 inh-1 3.2, hcDAF-12 act 6.3*, DAX1 inh-2 0.7, hgDAF12 conf 13.6* and LXRb DAF12 ctr 0.6.
`Nc1ccc(CCC(=O)N2CCCC2)cc1` gave hgDAF12 agonist 2.0, SMARCA2 act 0.0, ssDAF12 agonist -1.3, DAX1 inh-1 -0.3, hcDAF-12 act -1.3 and DAX1 inh-2 -0.7.
COc1ccccc1CN(C)CC(=O)Nc1cccc(S(=O)(=O)N2CCCCC2)c1 was read as hgDAF12 agonist -1.0, SMARCA2 act -3.1, ssDAF12 agonist -1.6, DAX1 inh-1 -4.5, hcDAF-12 act -2.6 and DAX1 inh-2 -1.6.
For NNC(=O)c1cccc(COc2ccc(Br)cc2)c1 the results were hgDAF12 agonist 18.8*, SMARCA2 act 1.0, ssDAF12 agonist -0.5, DAX1 inh-1 3.7*, hcDAF-12 act 4.2, DAX1 inh-2 -4.1, hgDAF12 conf 21.7* and LXRb DAF12 ctr 0.8.
COc1ccc(NC(=O)c2cc3ccccc3o/c2=N\NS(=O)(=O)c2ccc(C)cc2)cc1 was read as hgDAF12 agonist 14.2*, SMARCA2 act 6.8, ssDAF12 agonist 0.0, DAX1 inh-1 2.3, hcDAF-12 act 6.0*, DAX1 inh-2 1.7, hgDAF12 conf 12.6* and LXRb DAF12 ctr 0.7.
Cc1ccc(CNc2ccc3c(c2)ncn3C)cc1 was read as hgDAF12 agonist 5.7, SMARCA2 act 2.8, ssDAF12 agonist 0.1, DAX1 inh-1 2.4, hcDAF-12 act 2.9 and DAX1 inh-2 1.1.
Screening O=C(N/N=C/c1ccccc1Cl)c1cccc(F)c1 returned hgDAF12 agonist 16.5*, SMARCA2 act 2.8, ssDAF12 agonist 0.3, DAX1 inh-1 3.7*, hcDAF-12 act 3.1, DAX1 inh-2 1.5, hgDAF12 conf 12.7* and LXRb DAF12 ctr 0.5.
CN(C(=O)c1cccc(COc2ccc(Cl)cc2Cl)c1)c1ccccc1 was read as hgDAF12 agonist 13.4*, SMARCA2 act 1.9, ssDAF12 agonist -1.4, DAX1 inh-1 0.9, hcDAF-12 act 2.1, DAX1 inh-2 -1.6, hgDAF12 conf 12.7* and LXRb DAF12 ctr 0.7.
COc1ccc2nc(SCc3cccc(C)c3)nc(C)c2c1 was read as hgDAF12 agonist 14.8*, SMARCA2 act 8.5*, ssDAF12 agonist -1.0, DAX1 inh-1 1.2, hcDAF-12 act 1.4, DAX1 inh-2 0.6, hgDAF12 conf 14.1* and LXRb DAF12 ctr 0.4.
`C/C(=N\Nc1ccc(Cl)c(C(=O)O)c1)c1ccc(Br)s1` gave hgDAF12 agonist 3.4, SMARCA2 act 2.7, ssDAF12 agonist -0.2, DAX1 inh-1 0.2, hcDAF-12 act 1.8 and DAX1 inh-2 2.4.
For COCC(C)NC(=S)N1CCN(c2ccccc2Cl)CC1 (stereo not given) the results were hgDAF12 agonist -2.5, SMARCA2 act 0.8, ssDAF12 agonist -1.1, DAX1 inh-1 -0.1, hcDAF-12 act -0.2 and DAX1 inh-2 2.0.
`Cc1nn(-c2cccc([N+](=O)[O-])c2)c(N)c1-c1ccccc1` gave hgDAF12 agonist 14.5*, SMARCA2 act 1.9, ssDAF12 agonist -1.0, DAX1 inh-1 1.4, hcDAF-12 act 0.8, DAX1 inh-2 1.1, hgDAF12 conf 11.0* and LXRb DAF12 ctr 0.3.
Screening Cc1cc(C)nc(NC(=O)CSc2nnnn2-c2ccccc2)n1 returned hgDAF12 agonist 2.1, SMARCA2 act 0.9, ssDAF12 agonist -0.2, DAX1 inh-1 -0.3, hcDAF-12 act 0.6 and DAX1 inh-2 1.0.
Screening Cc1ccc(C(=O)Nc2ccc([N+](=O)[O-])cn2)o1 returned hgDAF12 agonist 13.8*, SMARCA2 act 2.6, ssDAF12 agonist -0.8, DAX1 inh-1 0.7, hcDAF-12 act -0.9, DAX1 inh-2 -0.3, hgDAF12 conf 7.0 and LXRb DAF12 ctr 0.2.
Screening O=C(Nc1ccc(OC(F)F)cc1)c1ccccn1 returned hgDAF12 agonist 4.7, SMARCA2 act 3.0, ssDAF12 agonist -1.0, DAX1 inh-1 -0.4, hcDAF-12 act 0.3 and DAX1 inh-2 0.1.
CNc1cncc(-c2ccc(F)c(F)c2)n1 was read as hgDAF12 agonist 5.2, SMARCA2 act -2.6, ssDAF12 agonist -1.6, DAX1 inh-1 1.1 and hcDAF-12 act -1.7.
`Cc1occc1C(=O)Nc1ccc2c(c1)CCC2` gave hgDAF12 agonist 14.7*, SMARCA2 act -0.5, ssDAF12 agonist 0.8, DAX1 inh-1 3.9*, hcDAF-12 act 3.4, DAX1 inh-2 1.3, hgDAF12 conf 14.9* and LXRb DAF12 ctr 0.5.
Cc1nc(NC(=O)c2ccccc2)sc1-c1csc(Nc2ccc(C(=O)O)cc2)n1 was read as hgDAF12 agonist 1.4, SMARCA2 act -2.5, ssDAF12 agonist -1.3, DAX1 inh-1 0.7, hcDAF-12 act -0.6 and DAX1 inh-2 1.6.
Screening FC(F)(F)c1cnc(-c2cnc(-c3ccccn3)nc2)c(Cl)c1 returned hgDAF12 agonist 16.6*, SMARCA2 act 1.7, ssDAF12 agonist -0.1, DAX1 inh-1 4.4*, hcDAF-12 act 1.4, DAX1 inh-2 -0.8, hgDAF12 conf 13.7* and LXRb DAF12 ctr 0.7.
O=C(NCCCN1CCOCC1)c1cc(-c2cccs2)on1 was read as hgDAF12 agonist 24.3*, SMARCA2 act 1.9, ssDAF12 agonist 0.5, DAX1 inh-1 -1.0, hcDAF-12 act 3.6, DAX1 inh-2 2.7, hgDAF12 conf 46.3* and LXRb DAF12 ctr 0.3.
`O=C(/C=C/Nc1ccc(F)cc1)c1ccco1` gave hgDAF12 agonist 6.6, SMARCA2 act 6.2, ssDAF12 agonist -0.8, DAX1 inh-1 2.7, hcDAF-12 act 4.0 and DAX1 inh-2 2.8.
